Bioassay records deposited in PubChem by National Center for Advancing Translational Sciences (NCATS).
A selection: hits, their analogues and other compounds. The true share with any hit is near 21%.
Pf growth 96h = Primary qHTS for delayed death inhibitors of the malarial parasite plastid, 96 hour incubation. P. falciparum luciferase reporter growth, 96 h. Potency, µM (series often up to 28.7 µM), without a hit: top-dose activity change, negative = inhibition, hits mostly inhibitors. 320,000 compounds, 6.9% hits. AID 504834, 2011; note: potency is the fitted concentration of half-maximal effect; % is set by controls: 0 for no effect and ±100 for the full control effect
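Two-generation exposure (96 h) targets delayed-death phenotype. Reporter parasites carrying integrated firefly luciferase, in red cells at 2% hematocrit and 0.05% parasitemia final, kept at 37 C, 5% CO2; luminescence loss indicates inhibition.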
HCV inh = qHTS Assay for Inhibitors of Hepatitis C Virus (HCV) | Huh7.5.1 HCVcc-Cre infection, luciferase reporter, 44 h | Potency, µM (series often up to 41.8 µM), inactives show at the top dose activity change, negative = inhibition, actives largely listed as inhibitors | 340,000 compounds, 3.4% hits; note: potency is the fitted concentration of half-maximal effect; % is set by controls: 0 for no effect and ±100 for the full control effect
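Cells (1,000/well) were plated 4 h before compound, then infected with HCVcc-Cre virus (~0.5 moi). After 44 h further culture, infection was read as luciferase luminescence following a 15 min substrate incubation at room temperature.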
Shiga inhibitor = A qHTS for Small Molecule Inhibitors of Shiga Toxin; Vero cells, Shiga toxin protein synthesis inhibition reporter; inhibition, % at 38.7 µM; 290,000 compounds, 9.2% hits; AID 2315, 2010; in the data active = inhibition mostly above about 28%, no sharp cut-off; inactive = mostly below about 43%; note: 0% is about no effect
Cycloheximide cs = Cycloheximide Counterscreen for Small Molecule Inhibitors of Shiga Toxin; cell reporter, cycloheximide protein synthesis inhibition counterscreen; max response, %; 300,000 compounds, 12% hits; in the data active = max response mostly above about 13%, no sharp cut-off; inactive = mostly below about 14%; note: read at 38.3 µM for the half of the compounds with a filed dose; 0% is about no effect
HCMV inh = qHTS Assay for inhibitors of the human cytomegalovirus (HCMV); HFF cells, HCMV-luciferase reporter, 72 h; active compounds read low; activity change, negative = inhibition, % at 57.5 µM; 410,000 compounds, 4.5% hits; in the data active = activity change below about -60%; inconclusive = no clear call, values can overlap the other calls; inactive = above about -39%; note: % is set by controls: 0 for no effect and ±100 for the full control effect
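Compounds were evaluated in HFFs infected with an HCMV luciferase reporter virus (MOI 1 PFU/cell). Luciferase in lysates collected 72 h post infection served as the replication measure.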
Pf growth 48h = Primary qHTS for delayed death inhibitors of the malarial parasite plastid, 48 hour incubation | Potency, µM (highest dose often 28.7 µM), for the others: at the top dose activity change, negative = inhibition, usual class: inhibitors | 310,000 compounds, 5.9% hits | P. falciparum luciferase growth in erythrocytes, 48 h | AID 504832, 2011; note: potency is the fitted concentration of half-maximal effect; % is set by controls: 0 for no effect and ±100 for the full control effect
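Compounds are pin-transferred into medium, infected erythrocytes (2% hematocrit, 0.1% parasitemia final) are added, and plates sit one parasite generation at 37 C in 5% CO2. Detection reagent is then added and luminescence measured.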
An asterisk follows results filed as active; ? = inconclusive; nt = no result given; [ ] = another dose, or the depositor's remark. Unless noted, calls come from the whole dose curve; as a rule, active = well fitted inhibition curve with a large enough effect; inconclusive = small, poorly fitted or top-dose-only effect, or another doubt; inactive = no such curve, though single readings can be large or run the other way.

SMILES | Pf growth 96h | HCV inh | Shiga inhibitor | Cycloheximide cs | HCMV inh | Pf growth 48h
Cc1cccc(Cn2c(SCc3ccc(C(=O)NC4CCCC4)cc3)nc3cccnc32)c1 | nt | nt | nt | nt | -26 | nt
CC(Nc1ccc(-c2nc(-c3ccncc3)no2)cc1[N+](=O)[O-])c1ccccc1 (stereo unspecified) | nt | nt | nt | nt | 22 | nt
CCN(c1ccccc1)c1ncnc2c1cnn2-c1ccc(OC)cc1 | nt | nt | nt | nt | 4 | nt
CCCCNCCCOc1cccc(Cl)c1 | 7% | -30% | -1 | 1 | -16 | ?
Cc1ccc(S(=O)(=O)NCC(=O)OCC(=O)N(CCC#N)c2ccccc2)cc1 | nt | -16% | nt | nt | -64* | nt
COC(=O)[C@@]1(Cc2ccccc2)[C@H]2c3cc(C(=O)N4CCCC4)n(CCSCCO)c3C[C@H]2CN1C(=O)c1ccccc1 | 2.3µM* | 1%[8.37 µM] | -14 | -4 | nt | 1.7µM*
CCOc1ccc(NC(=O)CCS(=O)(=O)c2ccc3c(c2)n(C)c(=O)c(=O)n3C)cc1 | nt | nt | nt | nt | -17 | nt
CC(C)NC(=O)Cn1ccc2cc(S(=O)(=O)N3CCCCCC3)ccc21 | nt | nt | nt | nt | -11 | nt
Nc1nc2c(-c3ccc([N+](=O)[O-])cc3)nnn2c2ccccc12 | nt | nt | nt | nt | -16 | nt
O=C(CSc1cn(Cc2ccccc2)c2ccccc12)N1CCOCC1 | 35% | -8% | 96* | 21* | 59 | 62%
O=C1N(Cc2cccnc2)C[C@@H]2C[C@@H](c3ccc4nsnc4c3)N3CCC[C@@]123 | ? | 6% | -2 | -1 | -25 | ?
COc1cc(Cl)cc(C2NC(=O)NC(C)=C2C(C)=O)c1OCC(=O)O (stereo unspecified) | 13% | nt | -5 | -6 | -39 | nt
CN(C)c1cccc2c1c(NC(=O)Nc1ccccc1)nn2C | 9.3µM* | -28% | 1 | -1 | -36 | ?
CCC(C)NC(=O)CN1C(=O)c2cccnc2Sc2ccccc21 (stereo unspecified) | nt | nt | nt | nt | 8 | nt
O=C(Nc1ccc(Cl)cc1)Nc1csc([N+](=O)[O-])c1 | ? | ? | 100* | 30* | -103* | ?
COc1ccc(NC(=O)c2cc(-c3ccco3)nc3ccccc23)cc1S(=O)(=O)N1CCOCC1 | ? | 8.9µM* | 10 | -1 | 15 | ?
CCN(CC)S(=O)(=O)c1cccc(NC(=O)COC(=O)C2CC3C=CC2C3)c1 (stereo unspecified) | ? | -26% | 15 | 2 | 6 | ?
CCN(CC)c1ccc(C(=C2C=CC(=[N+](CC)CC)C=C2)c2ccc(N(CC)CC)cc2)cc1 | nt | 1.8µM* | nt | nt | -105* | nt
COc1ccc(CNCCc2c[nH]c3ccccc23)c(OC)c1C | 2.9µM* | ? | 3 | -7 | 19 | ?
COC(=O)CN1C(c2cccc(Cl)c2)=Nc2ccc(Cl)cc2C1c1ccccc1 (stereo unspecified) | 1.7µM* | -5% | 23 | -1 | 105 | 2.3µM*
CCOC(=O)N1CCc2c(sc(NCc3cccc(F)c3)c2C(=O)Nc2ccc(OC)cc2)C1 | nt | nt | nt | nt | -19 | nt
CCC1CN(C(=O)Nc2cc(Cl)ccc2C(=O)OC)c2ccccc2S1 (stereo unspecified) | nt | nt | nt | nt | 17 | nt
CCN(CC)c1ccc(/C=N/NC(=O)c2ccccn2)cc1 | 6% | ? | 44* | 26* | 82 | 221%
C=CCn1c(=N)n(CC(=O)OC)c2ccccc21 | 12µM* | 5% | 8 | 0 | 4 | 53%
CCC(Sc1nc2ccccc2c(=O)n1CCc1ccc(OC)c(OC)c1)C(=O)N(CC)CC (stereo unspecified) | nt | nt | nt | nt | -11 | nt
O=C(Nc1cccc(Cl)c1)OCC#CCCl | nt | nt | 28 | 14 | nt | nt
Brc1ccc(-c2nc(N/N=C/c3cccnc3)c3ccccc3n2)cc1 | ? | -12% | 103* | 32* | 224 | nt
O=C(CSc1cc(Cl)ccc1Cl)NCC1CCCO1 (stereo unspecified) | 10µM* | 0% | -3 | -2 | 10 | 14%
COc1ccccc1CCC(=O)Nc1ccc(S(=O)(=O)Nc2nccs2)cc1 | 0% | 25% | nt | nt | 5 | 12%
CCN(CC)c1ccc(NS(=O)(=O)c2ccc3c(c2)CCCN3C(C)=O)c(C)c1 | nt | nt | nt | nt | -30 | nt
